# Laboratory results: PubChem BioAssay (NCATS)
# Values without a mark were called inactive. Results filed as inconclusive are left out. Entries that show only a call come without a potency. The source made the active and inactive calls. Unless noted, the call rests on the fitted dose curve; in most records, active means well fitted curve in the direction sought with a large enough effect; inconclusive means small, poorly fitted or top-dose-only effect, or another doubt; inactive means no such curve, though single readings can be large; an effect the other way counts as inactive or inconclusive.
# Legend:
# [1] = qHTS to identify inhibitors of the type 1 interferon - major histocompatibility complex class I in skeletal muscle: primary screen against the NCATS Mechanism Interrogation Plate v5.0 (MIPE) Libary (AID 1347411); further: nearly all actives have a fitted effect of over 65% in size; further: potency means the concentration at half of the fitted maximal effect
# Summary of the method: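 IFN-beta-driven (4 ng/ml) HLA-B-HiBit expression in CRISPR-tagged C25cl48 myoblasts; compounds 11-pt, 1:3, max 46 uM, 24 hr exposure; lytic NanoLuc complementation luminescence.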
# [2] = target: Calcium and integrin-binding protein 1 (Homo sapiens) (UniProt Q99828); assay: Primary qHTS for Identification of Calcium Integrin Binding Protein 1 (CIB1) Competitor (AID 1508620);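 further: GST tagged CIB1 binding a fluorescein labelled alphaIIb integrin peptide tracer; top concentration of the series differs between compounds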
# Summary of the method: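 Fluorescence polarization competition: CIB1-GST (1 uM final) preincubated with compound 15 min at room temperature, then FITC-labeled alphaIIb peptide (100 nM final) added for another 15 min. Polarization read at Ex 480/Em 540.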
# [3] = Primary qHTS for small molecule stabilizers of the endoplasmic reticulum resident proteome: Secreted ER Calcium Modulated Protein (SERCaMP) assay (AID 1508630)
# Summary of the method: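 The SH-SY5Y reporter protocol was run at 3 concentrations up to 38.3 uM (primary) or 11 concentrations (follow-up): 16 h compound, 100 nM thapsigargin for 4 h, then extracellular luciferase luminescence.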
# [4] = target: Protein phosphatase 1D (Homo sapiens) (UniProt O15297); assay: RapidFire Mass Spectrometry qHTS Assay for Modulators of WT P53-Induced Phosphatase 1 (WIP1) (AID 1347424);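 further: amount of dephosphorylated VEPPL-S-QETFS peptide product formed by WIP1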; further: potency means the concentration at half of the fitted maximal effect; on activity change, negative = inhibition: series mostly up to about 63 µM
# Summary of the method: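 Mass-spectrometric measurement of dephosphorylated peptide after a 5 min room-temperature reaction of 10 nM WIP1 with 2 uM phosphopeptide, following 1 h compound preincubation in 30 mM MgCl2 buffer.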
# [5] = Primary qHTS for inhibitors of La Crosse Virus (LACV) - induced cell death in SH-SY5Y cells (AID 1508616);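 further: top concentration of the series differs between compounds; higher means more rescue of cells from virus-induced death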
# Summary of the method: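 Screening measures cell viability in LACV-infected SH-SY5Y cultures. Compound was added before virus (0.01 MOI), and ATP was detected by luminescence 6 days later.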
# [6] = target: Cytochrome P450 2C9 (Homo sapiens) (UniProt P11712); assay: Cytochrome P450 family 2 subfamily C member 9 (CYP2C9) small molecule antagonists: luciferase biochemical (cell-free) qHTS assay (AID 1645842; active means well fitted curve in the direction sought with a large enough effect in the repeat runs; an effect the other way counts as inactive or inconclusive; further: nearly all actives have a fitted effect of over 55% in size; further: potency means the concentration at half of the fitted maximal effect; on activity change, negative = inhibition: series mostly up to about 57 µM)
# Summary of the method: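 P450-Glo CYP2C9 system: proluciferin substrate with enzyme in mix containing 0.4% BSA, 10 min at room temperature, then NADPH regeneration solution added and incubated 1 h at 37C. Detection reagent stopped reaction; luminescence read after 20 min as RLU.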
# [7] = target: Protein phosphatase 1D (Homo sapiens) (UniProt O15297); assay: Rhodamine-PBP qHTS Assay for Modulators of WT P53-Induced Phosphatase 1 (WIP1) (AID 1347425)
# Summary of the method: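 The read-out is the change in Rhodamine-PBP fluorescence (f1 - f0, ex 525/em 598 nm) as Pi is released, read each minute for 11 min. Final reaction: 5 nM WIP1, 10 uM phosphopeptide VEPPL-pS-QETFS, 10 uM Rh-PBP, 50 mM Tris-HCl pH 7.5, 30 mM MgCl2. Compound was preincubated with enzyme for 1 hour at room temperature.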
# [8] = A High-Content qHTS Against Drug Library for the Identification of Small Molecules that Inhibit DYT1 Early Onset Primary Dystonia-Associated Cell Pathology (AID 1645839; calls by dose curve; further: potency means the concentration at half of the fitted maximal effect)
# Summary of the method: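 Induced EGFP-delE TorsinA cells are imaged after 48 h of compound treatment. Punctate fusion-protein distribution gives the %pathology value, while nuclei counts flag toxicity. Wild-type EGFP-hTOR1A cells define the normal pattern.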
# [9] = target: Calcium and integrin-binding protein 1 (Homo sapiens) (UniProt Q99828); assay: Confirmatory qHTS for Identification of Calcium Integrin Binding Protein 1 (CIB1) Competitor (AID 1508617); further: nearly all actives have a fitted effect of over 65% in size
# Summary of the method: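 Compounds at up to 114 uM final met 1 uM GST-tagged CIB1 for 15 min at room temperature (HEPES pH 7.4, 5 mM CaCl2). FITC-labelled alphaIIb peptide, 100 nM, added; polarization read after 15 min more.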
# [10] = target: N-terminal Xaa-Pro-Lys N-methyltransferase 1 (Homo sapiens) (UniProt Q9BV86); assay: Confirmatory qHTS for Inhibitors of N-terminal methyltransferase 1 (NTMT1): MTaseGlo Assay (AID 1645874);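 further: luminescence from SAH made as NTMT1 methylates SPKRIA peptide using SAM; series mostly up to about 100 µM; nearly all actives have a fitted effect of over 65% in size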
# Summary of the method: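 MTase-Glo luminescence measured SAH formed by 125 nM NTMT1 from 100 uM SAM and 1 uM SPKRIA peptide over 30 min at room temperature, following 15 min compound preincubation. Percent inhibition against no-enzyme and DMSO controls gave 4-parameter Hill fits.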
# [11] = qHTS for inhibitors of adenylyl cyclases using a fission yeast platform: a pilot screen against the NCATS LOPAC library (AID 1347410)
# Summary of the method: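 GFP from fbp1-GFP reporter, read by Acumen laser cytometry, indicates AC inhibition in fission yeast expressing AC9, GNAS and PDE4D2. Cells grown 18 h in the dark at 30C with compounds, final up to 57 uM.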
# [12] = Validation qHTS assay for inhibitors of Activation Induced Cytidine Deaminase (AID): UDG Counterscreen signal (AID 1347427)
# Summary of the method: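 Fluorescence at 560 nm excitation, 665 nm emission reports UDG signal after 250 mM NaOH (2x) addition and 30 min. Enzymes (AID 1 uM, UDG 2 U/mL, at 4/3x) preincubated 10 min with compound, then 4 h with 4x 250 nM DJC20/DJC23 substrate at room temperature.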
# [13] = target: Single-stranded DNA cytosine deaminase (Homo sapiens) (UniProt Q9GZX7); assay: Validation qHTS assay for inhibitors of Activation Induced Cytidine Deaminase (AID): AID signal (AID 1347429)
# Summary of the method: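 Compounds (up to 114 uM final) are tested against AID plus UDG using DJC20/DJC23 FRET substrate. Reactions incubate 4 hr at room temperature, receive NaOH for 30 min, and are read at Ex 540/Em 590 nm.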
# [14] = target: Calcium and integrin-binding protein 1 (Homo sapiens) (UniProt Q99828); assay: Validation qHTS for Identification of Calcium Integrin Binding protein 1 (CIB1) Competitor (AID 1508618)
# Summary of the method: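 CIB1-GST (1 uM final) incubated 15 min at room temperature with compounds (up to 114 uM), then FITC-labelled alphaIIb peptide (100 nM) added. FP read (Ex 480/Em 540) after 15 min, pH 7.4 buffer containing 5 mM CaCl2.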
# Papain (Carica papaya) = Papain (Carica papaya) (UniProt P00784); assay: Primary qHTS assay for inhibitors of the protease papain (AID 1645873);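 further: papain turnover of Z-FR-AMC read as the AMC fluorescence gain over 10 min; series mostly up to about 50 µM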
# [15] = Counterscreen qHTS for small molecule stabilizers of the endoplasmic reticulum resident proteome: GLuc-NoTag assay (AID 1508627); further: series mostly up to about 76 µM
# Summary of the method: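 Secreted GLuc lacking the SERCaMP modification is measured in SH-SY5Y cells exposed to compound for 19 h and then to thapsigargin (100 nM, 4 h) to deplete ER calcium; hits retested at 11 concentrations, up to 76.6 uM.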
# [16] = Confirmatory qHTS for small molecule stabilizers of the endoplasmic reticulum resident proteome: Secreted ER Calcium Modulated Protein (SERCaMP) assay (AID 1508628); further: series mostly up to about 76 µM; nearly all actives have a fitted effect of over 40% in size
# Summary of the method: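 GLuc-SERCaMP-expressing SH-SY5Y cells, pretreated 16 h with compound, are challenged with thapsigargin to empty ER calcium stores; after 4 h, coelenterazine is added directly to the medium and luminescence is imaged.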
# [17] = Cell Viability qHTS for small molecule stabilizers of the endoplasmic reticulum resident proteome (AID 1508629); conditions: cell viability counter-screen, 100 nM thapsigargin for final 4 h;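 further: human SH-SY5Y neuroblastoma cells carrying the GLuc-SERCaMP reporter; compound exposure about 46 h in total before the viability read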
# [18] = target: Cytochrome P450 2D6 (Homo sapiens) (UniProt P10635); assay: Cytochrome P450 family 2 subfamily D member 6 (CYP2D6) small molecule antagonists: luciferase biochemical (cell-free) qHTS assay (AID 1645840; active means well fitted curve in the direction sought with a large enough effect in the repeat runs; an effect the other way counts as inactive or inconclusive; further: series mostly up to about 57 µM; nearly all actives have a fitted effect of over 55% in size)
# Summary of the method: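 P450-Glo CYP2D6 system: proluciferin substrate converted by enzyme to luciferin, read by luminescence proportional to activity. Enzyme-substrate mix with compound 10 min at room temperature, then NADPH regeneration 1 h before detection reagent.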
# Sequence of Calcium and integrin-binding protein 1 (Homo sapiens) (Q99828 whole entry, looked up): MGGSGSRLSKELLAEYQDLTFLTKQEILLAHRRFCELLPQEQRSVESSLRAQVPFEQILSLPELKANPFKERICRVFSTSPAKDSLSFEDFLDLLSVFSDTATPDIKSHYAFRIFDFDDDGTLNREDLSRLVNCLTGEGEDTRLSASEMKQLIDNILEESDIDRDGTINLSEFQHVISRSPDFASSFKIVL
# Sequence of Protein phosphatase 1D (Homo sapiens) (O15297 whole entry, looked up): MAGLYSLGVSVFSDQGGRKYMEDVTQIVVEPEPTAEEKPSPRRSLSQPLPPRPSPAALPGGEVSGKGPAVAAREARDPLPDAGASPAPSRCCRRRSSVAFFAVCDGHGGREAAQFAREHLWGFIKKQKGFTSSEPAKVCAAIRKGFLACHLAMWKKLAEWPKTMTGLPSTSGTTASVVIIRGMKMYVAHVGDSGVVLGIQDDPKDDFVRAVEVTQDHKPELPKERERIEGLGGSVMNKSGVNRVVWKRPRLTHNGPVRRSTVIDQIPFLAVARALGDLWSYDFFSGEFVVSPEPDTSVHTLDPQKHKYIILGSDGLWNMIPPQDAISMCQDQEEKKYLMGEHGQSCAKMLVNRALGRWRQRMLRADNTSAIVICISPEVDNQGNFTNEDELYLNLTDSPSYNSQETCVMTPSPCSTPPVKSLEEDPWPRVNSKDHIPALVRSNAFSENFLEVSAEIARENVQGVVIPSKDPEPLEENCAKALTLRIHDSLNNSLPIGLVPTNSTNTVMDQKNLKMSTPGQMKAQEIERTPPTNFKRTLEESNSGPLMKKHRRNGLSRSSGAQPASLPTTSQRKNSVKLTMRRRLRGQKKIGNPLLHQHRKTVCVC
# Sequence of Cytochrome P450 2D6 (Homo sapiens) (P10635 whole entry, looked up): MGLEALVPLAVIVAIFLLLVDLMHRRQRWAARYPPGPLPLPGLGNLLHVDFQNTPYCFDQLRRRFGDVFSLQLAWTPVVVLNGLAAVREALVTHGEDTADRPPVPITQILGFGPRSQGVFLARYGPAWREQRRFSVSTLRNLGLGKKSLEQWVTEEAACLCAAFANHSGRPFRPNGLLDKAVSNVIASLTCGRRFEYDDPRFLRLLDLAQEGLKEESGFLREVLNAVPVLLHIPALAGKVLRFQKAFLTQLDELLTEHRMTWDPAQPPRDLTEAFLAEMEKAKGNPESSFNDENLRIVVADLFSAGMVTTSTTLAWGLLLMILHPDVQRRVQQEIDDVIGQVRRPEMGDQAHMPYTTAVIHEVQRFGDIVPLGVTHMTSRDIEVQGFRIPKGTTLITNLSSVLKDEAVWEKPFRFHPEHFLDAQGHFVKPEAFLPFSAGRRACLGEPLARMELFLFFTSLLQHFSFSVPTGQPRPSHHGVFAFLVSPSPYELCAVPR
# Sequence of Cytochrome P450 2C9 (Homo sapiens) (P11712 whole entry, looked up): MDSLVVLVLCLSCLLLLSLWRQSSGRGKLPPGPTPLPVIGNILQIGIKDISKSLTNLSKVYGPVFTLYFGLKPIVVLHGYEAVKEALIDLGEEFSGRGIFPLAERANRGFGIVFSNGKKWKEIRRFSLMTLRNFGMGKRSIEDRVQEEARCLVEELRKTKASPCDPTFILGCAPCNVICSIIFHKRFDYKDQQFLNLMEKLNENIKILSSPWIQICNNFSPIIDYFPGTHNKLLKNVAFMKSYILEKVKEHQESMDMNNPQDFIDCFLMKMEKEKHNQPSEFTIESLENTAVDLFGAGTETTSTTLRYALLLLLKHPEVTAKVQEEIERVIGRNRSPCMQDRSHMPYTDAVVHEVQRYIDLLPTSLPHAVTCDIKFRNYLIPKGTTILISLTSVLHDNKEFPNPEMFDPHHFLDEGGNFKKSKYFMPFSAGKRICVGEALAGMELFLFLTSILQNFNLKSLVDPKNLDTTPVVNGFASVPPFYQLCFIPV
# Sequence of Papain (Carica papaya) (P00784 whole entry, looked up): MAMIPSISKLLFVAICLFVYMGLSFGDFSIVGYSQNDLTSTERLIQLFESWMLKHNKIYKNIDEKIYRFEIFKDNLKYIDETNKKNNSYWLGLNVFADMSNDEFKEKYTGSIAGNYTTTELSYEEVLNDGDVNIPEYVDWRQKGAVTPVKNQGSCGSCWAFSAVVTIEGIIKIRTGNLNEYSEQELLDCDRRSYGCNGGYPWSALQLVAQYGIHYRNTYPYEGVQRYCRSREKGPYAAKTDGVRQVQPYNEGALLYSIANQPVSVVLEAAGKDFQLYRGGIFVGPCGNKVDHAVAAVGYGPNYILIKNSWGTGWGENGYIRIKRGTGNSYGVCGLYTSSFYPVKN
# Sequence of Single-stranded DNA cytosine deaminase (Homo sapiens) (Q9GZX7 whole entry, looked up): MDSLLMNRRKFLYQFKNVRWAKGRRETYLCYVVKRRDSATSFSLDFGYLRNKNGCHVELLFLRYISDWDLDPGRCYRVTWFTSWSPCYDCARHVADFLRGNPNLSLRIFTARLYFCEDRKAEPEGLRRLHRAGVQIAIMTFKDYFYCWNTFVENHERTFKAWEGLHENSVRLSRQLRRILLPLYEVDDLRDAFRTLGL
# Sequence of N-terminal Xaa-Pro-Lys N-methyltransferase 1 (Homo sapiens) (Q9BV86 whole entry, looked up): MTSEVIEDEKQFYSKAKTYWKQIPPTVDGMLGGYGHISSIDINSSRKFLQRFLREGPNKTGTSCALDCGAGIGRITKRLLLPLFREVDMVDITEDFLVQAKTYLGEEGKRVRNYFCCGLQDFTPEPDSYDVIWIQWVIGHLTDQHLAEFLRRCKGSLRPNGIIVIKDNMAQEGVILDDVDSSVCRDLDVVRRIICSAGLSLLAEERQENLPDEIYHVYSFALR
smiles,measurement,setting,value
C[C@@]12O[C@@H](C[C@]1(O)CO)n1c3ccccc3c3c4c(c5c6ccccc6n2c5c31)CNC4=O,Potency,[1],0.739 µM (active)
same,outcome,[2],inactive
same,Potency,[3],inactive
Cc1cc(Nc2cc(N3CCN(C)CC3)nc(Sc3ccc(NC(=O)C4CC4)cc3)n2)n[nH]1,Potency,[1],inactive
same,outcome,[2],inactive
same,Potency,[3],inactive
Nc1nc(-c2nn(Cc3ccccc3F)c3ncccc23)nc(N)c1N1CCOCC1,Potency,[1],inactive
same,outcome,[2],inactive
same,Potency,[3],inactive
COC(=O)C[C@](O)(CCCC(C)(C)O)C(=O)O[C@@H]1C(OC)=C[C@]23CCCN2CCc2cc4c(cc2[C@H]13)OCO4,Potency,[1],0.093 µM (active)
same,outcome,[2],inactive
same,Potency,[3],inactive
COc1cc(C(=O)NS(=O)(=O)c2ccccc2C)ccc1Cc1cn(C)c2ccc(NC(=O)OC3CCCC3)cc12,Potency,[1],inactive
same,Potency,[4],15.8 µM (active)
same,outcome,[5],inactive
same,Potency,[3],inactive
same,Potency,[6],13.8 µM (active)
Cc1cn(-c2cc(NC(=O)c3ccc(C)c(Nc4nccc(-c5cccnc5)n4)c3)cc(C(F)(F)F)c2)cn1,Potency,[1],inactive
same,outcome,[2],inactive
CN(C)CCCN=c1c2ccccc2n(C)c2[nH]c(=O)n(C)c(=O)c12,Potency,[1],16.5 µM (active)
same,outcome,[2],inactive
CCN(CC)CCNC(=O)c1ccc2nc(-c3ccccc3)c(-c3ccc(CN4CCC(n5c(=O)[nH]c6ccccc65)CC4)cc3)nc2c1,Potency,[1],6.58 µM (active)
same,outcome,[2],inactive
same,Potency,[3],inactive
COC(=O)C1=C(C)NC(C)=C(C(=O)OCCN2CCN(C(c3ccccc3)c3ccccc3)CC2)C1c1cccc([N+](=O)[O-])c1 (stereo not given),Potency,[1],inactive
same,Potency,[4],inactive
same,outcome,[7],inactive
same,outcome,[5],inactive
same,outcome,[2],inactive
same,Potency,[8],8.91 µM (active)
same,Potency,[6],1.55 µM (active)
O=C(CCCCCCC(=O)Nc1ccc([C@H]2O[C@@H](CSc3nc(-c4ccccc4)c(-c4ccccc4)o3)C[C@@H](c3ccc(CO)cc3)O2)cc1)NO,"activity change, negative = inhibition",[1],14.6% [at 8.44 µM]
same,outcome,[2],inactive
C[C@]12CC[C@H](O)CC1=CCC1C2CC[C@]2(C)C(n3cnc4ccccc43)=CCC12 (stereo not given in full),Potency,[1],inactive
same,outcome,[2],inactive
same,Potency,[3],inactive
OCc1ccc(-c2ccc(-c3ccc(CO)s3)o2)s1,Potency,[1],33 µM (active)
same,Potency,[9],inactive
same,outcome,[2],inactive
same,Potency,[10],inactive
CN(c1ncccc1CNc1nc(Nc2ccc3c(c2)CC(=O)N3)ncc1C(F)(F)F)S(C)(=O)=O,Potency,[1],4.66 µM (active)
same,outcome,[2],inactive
same,Potency,[3],inactive
O=C(c1cncc(Br)c1)N1CCC(N2CCCC2)CC1,Potency,[1],inactive
same,outcome,[2],inactive
O=C(O)CCCc1c[nH]c2ccccc12,Potency,[1],inactive
same,outcome,[2],inactive
CC(C)(C)c1cc(NC(=O)Nc2ccc(-c3cn4c(n3)sc3cc(OCCN5CCOCC5)ccc34)cc2)no1,Potency,[1],inactive
same,outcome,[2],inactive
same,Potency,[3],inactive
C[C@@H](Oc1cc(-n2cnc3ccc(CN4CCN(C)CC4)cc32)sc1C(N)=O)c1ccccc1C(F)(F)F,Potency,[1],20.8 µM (active)
same,outcome,[2],inactive
same,Potency,[3],inactive
Cc1ccc(-c2ncn(-c3ccc(Nc4nccc(-c5cccc(N6CCOCC6)c5)n4)cc3)n2)cn1,Potency,[1],0.829 µM (active)
same,outcome,[2],inactive
same,Potency,[3],inactive
O=c1c2ccccc2nc2n1CCc1c-2[nH]c2ccccc12,outcome,[11],inactive
same,outcome,[12],inactive
same,outcome,[13],inactive
same,outcome,[5],inactive
same,outcome,[14],inactive
same,outcome,[2],inactive
same,Potency,[3],inactive
same,outcome,Papain (Carica papaya),inactive
c1nc2nc(Nc3ccc(N4CCOCC4)cc3)nc(NC3CCCCC3)c2[nH]1,Potency,[1],2.94 µM (active)
same,outcome,[2],inactive
same,Potency,[3],inactive
CC(=O)OCC(=O)[C@@]1(O)[C@H](C)C[C@H]2[C@@H]3C=C(C)C4=Cc5c(cnn5-c5ccccc5)C[C@]4(C)[C@@H]3[C@@H](O)C[C@@]21C,Potency,[1],inactive
same,outcome,[2],inactive
same,Potency,[3],inactive
CN1c2cc(O)c(N=NC(N)=O)cc2CC1S(=O)(=O)O (stereo not given),Potency,[1],inactive
same,outcome,[2],inactive
same,Potency,[3],inactive
O=C(NC1CCNCC1)c1[nH]ncc1NC(=O)c1c(Cl)cccc1Cl,Potency,[1],0.262 µM (active)
same,outcome,[2],inactive
COc1ccc(OC)c(-c2nnc3ccc(-c4ccc(OC)c(O[C@@H]5CCOC5)c4)nn23)c1,Potency,[1],inactive
same,outcome,[2],inactive
O=C1CCC[C@@H]2[C@H]3CCC[N+]4([O-])CCC[C@@H](CN12)[C@@H]34 (stereo not given in full),Potency,[1],inactive
same,outcome,[2],inactive
same,Potency,[3],inactive
CC(=O)SC[C@@H](C)C(=O)N1CCC[C@H]1C(=O)N[C@@H](Cc1ccccc1)C(=O)O,Potency,[1],inactive
same,Potency,[4],inactive
same,outcome,[7],inactive
same,outcome,[5],inactive
same,outcome,[2],inactive
same,Potency,[15],inactive
same,outcome,[16],inactive
same,max response,[17],10.6%
same,Potency,[3],inactive
same,Potency,[8],inactive
same,Potency,[18],inactive
Cc1nc2ccc(CN(C)c3ccc(C(=O)N[C@@H](CCC(=O)O)C(=O)O)s3)cc2c(=O)[nH]1,Potency,[1],inactive
same,Potency,[4],inactive
same,outcome,[7],inactive
same,outcome,[5],inactive
same,outcome,[2],inactive
same,Potency,[3],inactive
same,Potency,[8],inactive
same,Potency,[18],inactive
same,Potency,[6],inactive
